Screens deposited in PubChem BioAssay by National Center for Advancing Translational Sciences (NCATS).
HTT aggregate: reduces HttQ103-GFP aggregates in PC12 cells | AID 1688 | 220,000 tested, 1.1% active | PC12 HttQ103-GFP aggregates, Acumen cytometry, 40 h | Potency, µM (titrated, usually from 46.1 µM), inactives show top-dose activity change, negative = inhibition, most hits filed as inhibitors; note: % is set by controls: 0 for no effect and ±100 for the full control effect; nearly all actives have a fitted effect of over 60% in size
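Inducible Q103 Huntingtin exon 1–GFP PC12 line, 1500 cells/well in phenol red free DMEM with 5% equine and 5% calf serum. Tebufenozide 100 nM induced expression; compounds titrated; aggregates quantified by cytometry.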
Tau fluor counter: counter-screen for tau fibril formation inhibitors; tau K18 P301L Alexa594 fluorescence, heparin fibrillization; Potency, µM (series often up to 57.7 µM), without a hit: at the top dose activity change, negative = decrease; 280,000 tested, 0.93% active; AID 1463; note: % is set by controls: 0 for no effect and ±100 for the full control effect; nearly all actives have a fitted effect of over 55% in size
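Human K18 P301L tau (15 uM unlabeled plus 0.24 uM Alexa 594-labeled, final) in 100 mM sodium acetate pH 7 was mixed with compound and 20 uM heparin and incubated 6 hr at 37 C.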
Tau ThT inhib: inhibitors of human tau fibril formation, thioflavin T binding. P10636. recombinant tau K18 P301L (four-repeat tau fragment), heparin-induced fibrillization, ThT fluorescence. Potency, µM (titrated, usually from 57.4 µM), for the others: top-dose activity, negative = inhibition, usual class: inhibitors. 270,000 tested, 2.1% active. AID 1460; note: % is set by controls: 0 for no effect and ±100 for the full control effect; nearly all actives have a fitted effect of over 55% in size
Target sequence (P10636 561-689 P618L limits assumed): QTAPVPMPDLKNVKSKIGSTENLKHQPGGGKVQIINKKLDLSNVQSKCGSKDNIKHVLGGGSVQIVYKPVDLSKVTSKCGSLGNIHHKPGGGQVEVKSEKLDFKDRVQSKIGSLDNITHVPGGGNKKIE
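K18 P301L tau (15 uM + 0.24 uM Alexa 594-tagged), heparin 20 uM, NaOAc pH 7, 6 h 37 C; ThT 30 uM, 1 h RT, ex 450/em 510 nm.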
Tau fibril FP: tau fibrillization inhibition (FP). K18 P301L tau heparin fibrillization, Alexa594 FP, 6 h. AID 1468. 280,000 tested, 0.39% active. P10636. Potency, µM (titrated, usually from 57.7 µM), inactives show top-dose activity, negative = inhibition, most hits filed as inhibitors; note: % is set by controls: 0 for no effect and ±100 for the full control effect; nearly all actives have a fitted effect of over 55% in size
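Quantitative HTS format: compounds meet 15 uM recombinant K18 P301L tau and Alexa 594-tau tracer in 100 mM sodium acetate pH 7; 20 uM heparin triggers fibrillization at 37 C over 6 hr; FP gives the signal.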
HTT cytoprotect: Huntington cell model cytoprotection by ATP luminescence | PC12 HTT-Q103 induced, cytoprotection, ATP luminescence, 40 h | Potency, µM (doses to about 56.4 µM), inactives show cytoprotection (ATP increase), actives largely listed as activators | 230,000 tested, 0.14% active; note: % of control where 0% means no effect; nearly all actives have a fitted effect of over 45% in size
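Readout: ATPlite luminescence (ATP level). Model: stable PC12, inducible Htt exon1 Q103-GFP. Inducer: tebufenozide, 100 nM final. Compounds: dose series. No G418 in medium.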
* marks the source's active call; other numbers are inactive results; ? = inconclusive; · = no result given; [ ] = remark or other dose. Shown are actives, neighbours in structure and some others; about 3.7% of the full set was active somewhere. Calls come from the whole dose curve; as a rule, active = well fitted curve in the direction sought with a large enough effect; inconclusive = small, poorly fitted or top-dose-only effect, or another doubt; inactive = no such curve, though single readings can be large; an effect the other way counts as inactive or inconclusive. Potency is the fitted concentration of half-maximal effect.

SMILES	HTT aggregate	Tau fluor counter	Tau ThT inhib	Tau fibril FP	HTT cytoprotect
CC(=O)Nc1ccc(-c2cc(-c3ccc(NC(C)=O)cc3)nc(-c3ccc(NC(C)=O)cc3)n2)cc1	14.6%	1.2%	3.8%	?	-12.6%[10 µM]
Cc1nnc(N/N=C\c2ccc(-c3cccc(C(=O)O)c3)o2)n1N	?	-8.5%	?	?	-64.7%
Cc1ccccc1-n1c(C)cc(/C=C2/C(=N)N3C(c4ccccc4)=CSC3=NC2=O)c1C	5.9%	-22.2%	-16.6%	-16.7%	-15.4%[10 µM]
CCCn1nc2cc(C(=O)NCC34CC5CC(CC(C5)C3)C4)ccc2c1OCC	31.6µM*	-6.9%	-12.0%	6.8%	-29.4%
CNC1=C(N(C(C)=O)c2ccc(Br)cc2)C(=O)c2ccccc2C1=O	11.2µM*	-10.1%	?	2.4%	·
CC[C@H](C)C(=O)O[C@@H]1CCC=C2C=C[C@H](C)[C@@H](CC[C@H]3C[C@@H](O)CC(=O)O3)[C@H]21	·	·	·	·	-25.0%[1.9 µM]
Cc1ccc(S(=O)(=O)NCCC(=O)Nc2ccc(Cl)c(Cl)c2)cc1C	-8.4%	?	7.5%	14.1µM*	7.7%[10 µM]
CCOC(=O)c1ccc(NC(=O)Cc2ccc(-n3c(CC)nc4cccnc43)cc2)cc1	·	-25.4%	1.1%	-1.3%	·
Cc1ccc(NS(=O)(=O)c2ccc3c(c2)[C@H]2C=CC[C@H]2[C@@H](c2ccc(F)cc2)N3)cc1C	·	?	?	-0.5%	·
C=CCCC(=O)Nc1nc(C)c(-c2csc(Nc3cc(OC)ccc3OC)n2)s1	10µM*	14.1µM*[quencher]	14.1µM*	12.9%	-105.7%
Cn1c(=O)c2[nH]c(N=NNc3ccccc3F)nc2n(C)c1=O	20.3%[9.22 µM]	?	14.1µM*	?	14.8%[10 µM]
CCOc1ccc(NC(=O)NCCN2CCN(c3cc(Cl)ccc3C)CC2)cc1	·	14.1µM*[quencher]	?	?	·
O=C(O)c1cccc2c(/C=N/Nc3ccccn3)c[nH]c12	-17.2%[9.22 µM]	-23.7%	·	9.5%	-10.1%[10 µM]
CCC(=Nc1ccc(N)cc1)C1=C(O)C(C(=O)OC)C(C)(C)CC1=O (stereo unspecified)	13.9%	?	7.08µM*	14.1µM*	-21.4%
Cn1c(N)c(N2CCCCC2)c(=O)n(CC(=O)Nc2ccc(Cl)c(Cl)c2)c1=O	-8.2%	-29.3%	-6.5%	14.2%	-13.1%
O=C1c2ccccc2C(=O)c2c(NC3CCCCC3)ccc(Nc3ccc(S(=O)(=O)O)cc3)c21	·	·	·	·	-4.3%[10 µM]
COc1ccccc1NS(=O)(=O)c1cc(NC(=O)c2ccncc2)ccc1N1CCCC1	?	22.4µM*[quencher]	?	1.0%	1.4%
COc1cccc([C@@H]2Oc3ccc(OC)cc3C(=O)[C@H]2OC(=O)Nc2ccc(OC(F)F)cc2)c1	·	-25.9%	-5.4%	-12.8%	10.1%
OC(COCC(F)(F)C(F)(F)C(F)(F)C(F)F)Cn1c2ccc(Cl)cc2c2cc(Cl)ccc21 (stereo unspecified)	?	?	5.1%	10µM*	7.8%[10 µM]
Cc1cc(N2CCCC2)nc2ccc(NC(=S)NCCCOC(C)C)cc12	-19.6%	-13.9%	-15.2%	9.2%	4.3%
Cc1ccc(C)c(CNC(=O)CN2C(=O)CSc3ccc(S(=O)(=O)N(C)C)cc32)c1	·	-7.9%	-1.6%	-1.7%	·
O=C(O)[C@@H]1[C@@H]2C[C@@H]3[C@@H](OC(=O)[C@@H]31)[C@H]2Br	·	·	·	·	-19.2%[10 µM]
O=C(NC1CCCCC1)C(c1cccnc1)N(C(=O)CCl)c1ccc(F)cc1 (stereo unspecified)	6.31µM*	3.3%	-14.4%	-1.9%	-71.1%[10 µM]
COc1cccc([C@@H]2Oc3ccc(Br)cc3[C@H](O)[C@H]2O)c1	·	-2.2%	-1.4%	6.8%	-9.1%
O=C(Nc1ccccc1)Nc1ccc(S(=O)(=O)N2CCCCC2)cc1	12.6µM*	15.8µM*[quencher]	12.2%	31.6µM*	11.0%[10 µM]
SMILES	HTT aggregate	Tau fluor counter	Tau ThT inhib	Tau fibril FP	HTT cytoprotect
O=c1[nH]n2c(=O)c3c([nH]c2c1N=Nc1cccc(C(F)(F)F)c1)CCCC3	?	-25.0%	2.82µM*	0.4%	13.5%[10 µM]
O=C(CN1C(=O)CC(c2ccc(F)cc2)=Nc2ccccc21)NCc1ccccc1Cl	·	2.2%	3.6%	-8.9%	·
C(=N\Nc1nc(-c2ccccc2)cs1)/c1cccs1	4.7%	12.6µM*[quencher]	14.1µM*	8.2%	-5.3%[10 µM]
CC(C)c1ccc(/C=C/C(=O)N2CCCCCC2)cc1	15.0%	-14.2%	?	-0.3%	·
O=C1CSC(=S)N1/N=C/c1ccc(O)c(O)c1O	-15.7%[9.22 µM]	?	3.55µM*	7.08µM*	8.4%[10 µM]
COc1ccc(COc2cc(-c3cccc(OC)c3)nc3ccc(NC(=O)c4ccc(OC)cc4)cc23)cc1	?	?	?	?	-170.5%[40.3 µM]
O=C1c2[nH]nc(-c3ccc(Br)cc3)c2C(c2cccc(O)c2)N1c1ccc(Cl)cc1 (stereo unspecified)	·	?	9.5%	12.6µM*	·
CCC1CN(C(=O)N2CCC(C(=O)NCCc3ccc(Cl)cc3)CC2)c2ccccc2O1 (stereo unspecified)	·	5.01µM*[quencher]	-4.3%	12.5%	·
COC(=O)/C=c1\sc2ncnn2c1=O	?	-13.5%	15.8µM*	14.1µM*	-16.0%[10 µM]
COc1ccc(-n2c(C)nc3c(cnn3-c3ccc(Cl)cc3)c2=O)cc1	12.6µM*	-9.2%	-15.8%	-6.7%	-64.4%
COc1ccc(C2CC(c3ccccc3)=NN2C(=O)c2cccs2)cc1 (stereo unspecified)	?	7.94µM*[quencher]	-14.4%	?	-79.0%
COc1ccc(S(=O)(=O)/N=C2/NC(=O)/C(=C\c3cc(OC)c(OC)cc3[N+](=O)[O-])S2)cc1	8.4%	?	22.4µM*	-3.3%	-13.6%
OCCn1c(-c2ccc(F)cc2)csc1=Nc1ccccc1	-13.5%	-20.7%	-16.1%	11.2%	·
Cc1cc(C)cc(NC(=O)C(CC(C)C)NC(=O)C2CCCCC2)c1 (stereo unspecified)	·	-20.1%	-10.9%	-7.9%	·
Cc1ccc2nc(/C(C#N)=C\c3ccc(N4CCCCC4)c([N+](=O)[O-])c3)[nH]c2c1	3.3%	-29.7%	3.16µM*	7.4%	-16.6%
COC(=O)c1sccc1NC(=O)Cc1ccc(OC)cc1	39.8µM*	-5.9%	-1.2%	-8.5%	·
COc1cccc2c1Oc1ncccc1N(C(=O)CCC(=O)NCCC(C)C)C2	·	-7.4%	-10.7%	-3.2%	·
N#Cc1c(NCc2ccccc2)ccnc1NCc1cccnc1	22.4µM*	-15.9%	-16.5%	-6.2%	11.4%[10 µM]
CC(=O)Cc1nsc(NC(=O)c2ccc(-c3cc(C(F)(F)F)ccc3Cl)o2)n1	2µM*	-7.5%	-7.9%	-3.0%	-0.2%
COc1ccc(OC)c(N(CC(=O)NCc2ccccc2)S(=O)(=O)c2ccccc2)c1	·	-12.8%	-3.9%	-2.5%	·
COc1cc(NC(=O)CCn2nc(C)c(S(=O)(=O)N3CCCCC3)c2C)cc(OC)c1OC	·	-8.1%	0.3%	10.1%	·
COc1ccccc1N1CCN(C(c2cccs2)C(C)NC(=O)c2cccnc2)CC1 (stereo unspecified)	?	-0.9%	-0.7%	6.9%	5.62µM*
NNc1ccccc1C(F)(F)F	14.9%	-0.6%	-11.1%	-0.1%	-6.7%[10 µM]
Cc1ccc2nc(-c3c[nH]c4ccccc34)c(Nc3ccccc3C)n2c1	·	?	2.4%	11.1%	·
O=c1nc2ccccc2c2n1CC(CN1CCN(c3ccccc3)CC1)N2 (stereo unspecified)	·	-9.4%	-6.6%	-5.4%	-11.1%
